The text below walks through data of PubChem BioAssay (EPA / NIEHS).

Each structure is given as a SMILES string. Inconclusive results are not listed. Calls of active or inactive are those of the source. How the source made its calls, unless noted: active means hit-call score of the fitted dose curve at least 0.9, where 1 is the maximum; inactive means score below 0.9.

The nature of assay [1]: ACEA_ER_80hr: ACEA Biosciences xCELLigence Real-Time Cell Analysis on Estrogen Receptor Agonism for Proliferation (AID 2282667; active means hit-call score of the fitted dose curve at least 0.9, where 1 is the maximum). The note with it: T47D proliferation, impedance (xCELLigence), 80 h. A digest of the protocol:
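T-47D cells monitored by electrical impedance (xCELLigence) with compound present throughout; 80 h timepoint, positive-direction fitting versus DMSO. Eight-point 1:4 dilutions from 100 uM final, duplicate plates.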

The nature of assay [2]: APR_HepG2_CellCycleArrest_24hr: Apredica 24-hour HepG2 Assay for Cell Cycle Arrest (AID 2282905).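 Further: cell cycle arrest scored as ratio of 2N to 4N nuclear DNA content.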 The settings on record: imaging, actives raise or lower the signal. A digest of the protocol:
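Cell cycle arrest is scored from nuclear DNA content measured by high-content imaging of Hoechst 33342-stained HepG2 cells following 24-hour treatment at ten concentrations up to 200 uM, with DMSO as baseline.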

A short description of assay [3]: APR_HepG2_NuclearSize_24hr: Apredica 24-hour HepG2 Assay for Nuclear Size (AID 2282907). The note with it: high-content imaging, actives raise or lower the signal. Summed up:
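Compounds in DMSO (final 0.5%) were added to human HepG2 hepatoma cells at ten concentrations up to 200 uM for 24 hr. Fixed nuclei were stained with Hoechst 33342, and nuclear diameter was quantified from automated images.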

The nature of assay [4]: APR_HepG2_CellLoss_24hr: Apredica 24-hour HepG2 Assay for Cell Loss (AID 2282908).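 On AC50: fit in both directions so a hit may be cell loss or gain.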 The note with it: high-content imaging. Summed up: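 Cell number is quantified by fluorescence imaging of Hoechst 33342-stained nuclei following dosing at 0.39–200 uM in 0.5% DMSO. Curves are fitted in both directions from the DMSO baseline.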
Assay [5] can be described thus: APR_HepG2_MitoticArrest_24hr: Apredica 24-hour HepG2 Assay for Mitotic Arrest (AID 2282910). The note with it: high-content imaging, actives raise or lower the signal. Summed up:
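Compounds are dosed onto HepG2 cells across ten concentrations up to 200 uM for 24 hr. Cells are then fixed in 3.7% formaldehyde, permeabilised, and labelled for phospho-histone H3 and nuclei; images are scored by cell cycle analysis and fitted bidirectionally relative to DMSO.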

A short description of assay [6]: APR_HepG2_MitoMembPot_24hr: Apredica 24-hour HepG2 Assay for Mitochondrial Membrane Potential (AID 2282911). The note with it: imaging, actives raise or lower the signal. Summed up:
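HepG2 cells exposed 24 h to 0.39–200 uM compounds in duplicate, 0.5% v/v DMSO final. MitoTracker Red CMXRos 250 nM loaded 30 min before formaldehyde fixation; high-content imaging at 20x, bidirectional fit versus DMSO.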

The nature of assay [7]: APR_HepG2_MitoMass_24hr: Apredica 24-hour HepG2 Assay for Mitochondrial Mass (AID 2282912). The note with it: high-content imaging, actives raise or lower the signal. Summed up:
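The liver line HepG2 was dosed in duplicate across a 0.39–200 uM series, with final DMSO held at 0.5% v/v, and harvested at 24 hr. High-content imaging measured mitochondrial dye staining.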

Assay [8] is described as follows: APR_HepG2_p53Act_24hr: Apredica 24-hour HepG2 Assay for p53 Activation (AID 2282913).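 Further: p53 protein immunofluorescence averaged per cell in HepG2 with Hoechst nuclei.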 The settings on record: high-content imaging, actives raise or lower the signal. Summed up:
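HepG2 cells exposed 24 h to compounds at 0.39–200 uM in duplicate, 0.5% v/v DMSO final; fixed, permeabilized, stained with anti-p53 antibody and Hoechst 33342; fluorescence imaging; bidirectional curve fit versus DMSO.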

A short description of assay [9]: APR_HepG2_CellCycleArrest_72hr: Apredica 72-hour HepG2 Assay for Cell Cycle Arrest (AID 2282914). The note with it: high-content imaging, actives raise or lower the signal. A digest of the protocol: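 HepG2 cells exposed 72 h in duplicate to 0.39–200 uM compound, 0.5% DMSO final. Formaldehyde-fixed, Hoechst 33342-stained nuclei imaged at 20x, six fields per well; DNA content per valid cell quantified by cell-cycle image analysis, bidirectional fit versus DMSO.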

Assay [10] in a line: APR_HepG2_CellLoss_72hr: Apredica 72-hour HepG2 Assay for Cell Loss (AID 2282915). The settings on record: high-content imaging. Summed up: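 Cell number comes from Hoechst 33342-labelled nuclei, imaged at 20x after 3.7% formaldehyde fixation. Dosing was 0.39–200 uM, ten concentrations in duplicate, 0.5% DMSO final, for 72 h. Bidirectional fit relative to DMSO baseline.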
The nature of assay [11]: APR_HepG2_P-H2AX_72hr: Apredica 72-hour HepG2 Assay for H2AX Phosphorylation (AID 2282916).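 Further: phospho-histone H2A.x immunostain intensity per cell marking DNA damage.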 The settings on record: imaging, actives raise or lower the signal. A digest of the protocol:
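Following 72 hr treatment with 0.39–200 uM compound, HepG2 cells were formaldehyde-fixed, permeabilized and stained for phospho-H2A.x; signal was measured by high-content imaging and fitted bidirectionally against DMSO controls.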

The nature of assay [12]: APR_HepG2_MitoMembPot_72hr: Apredica 72-hour HepG2 Assay for Mitochondrial Membrane Potential (AID 2282917). The note with it: imaging, actives raise or lower the signal. A digest of the protocol:
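Membrane potential read by MitoTracker Red CMXRos (250 nM, 30 min, pre-fixation) fluorescence imaging of HepG2 after 72 hr exposure. Ten concentrations, 0.39–200 uM, duplicate wells, 0.5% DMSO; fitted in both directions against DMSO baseline.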

Assay [13] is described as follows: APR_HepG2_MitoticArrest_72hr: Apredica 72-hour HepG2 Assay for Mitotic Arrest (AID 2282918). The settings on record: high-content imaging, actives raise or lower the signal. A digest of the protocol: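 HepG2 cells treated 72 h at 0.39–200 uM, 0.5% DMSO final; formaldehyde-fixed, stained with Hoechst 33342 and phospho-histone H3 antibody, imaged by high-content fluorescence; bidirectional fit versus DMSO.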

Assay [14] in a line: APR_HepG2_MicrotubuleCSK_72hr: Apredica 72-hour HepG2 Assay for Microtubule CSK Stabilty (AID 2282919). The note with it: HepG2 microtubule cytoskeleton, high-content imaging, actives raise or lower the signal. Summed up:
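Read-out is tubulin fluorescence intensity from high-content imaging of HepG2 cells, with nuclei identified by Hoechst 33342. Treatment lasts 72 h at 0.39–200 uM, and curves are fitted bidirectionally against the DMSO negative control.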

A short description of assay [15]: APR_HepG2_P-H2AX_24hr: Apredica 24-hour HepG2 Assay for H2AX Phosphorylation (AID 2282920). The settings on record: high-content imaging, actives raise or lower the signal. Summed up:
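HepG2 cells dosed 24 h at 0.39–200 uM (10 points, duplicate, 0.5% DMSO final). Formaldehyde-fixed and permeabilized, then immunostained for phospho-H2A.x with Hoechst. Fluorescence quantified by high-content imaging, fitted bidirectionally versus DMSO.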

The nature of assay [16]: APR_HepG2_StressKinase_72hr: Apredica 72-hour HepG2 Assay for Stress Kinase (AID 2282921). The settings on record: HepG2 stress kinase (phospho-c-Jun) imaging, actives raise or lower the signal. Summed up:
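Fluorescence intensity of Cy3-tagged anti-phospho-c-Jun antibody, quantified per cell from Hoechst-defined nuclei across six images per well, served as the read-out following 72 h exposure (0.39–200 uM, 0.5% v/v DMSO).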

The nature of assay [17]: APR_HepG2_p53Act_72hr: Apredica 72-hour HepG2 Assay for p53 Activation (AID 2282923).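 Further: average cellular p53 protein immunofluorescence intensity in HepG2 cells.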 The settings on record: high-content imaging, actives raise or lower the signal. Summed up: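 HepG2 monolayers receive test compounds in duplicate at ten concentrations (0.39 through 200 uM) for 72 hr. They are then formaldehyde-fixed, antibody-labelled for p53, Hoechst-stained and imaged, with activity fitted bidirectionally versus DMSO.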

Assay [18] in a line: APR_HepG2_MitoMass_72hr: Apredica 72-hour HepG2 Assay for Mitochondrial Mass (AID 2282924).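 Further: MitoTracker Red CMXRos stain intensity per cell imaged as mitochondrial mass.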 The settings on record: high-content imaging, actives raise or lower the signal. A digest of the protocol: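 HepG2, 72 hr cmpd, 10 conc 0.39–200 uM in dup, DMSO 0.5% v/v. MitoTracker Red CMXRos 250 nM 30 min pre-fix; formaldehyde 3.7% fix 30 min RT. HCS imaging, gain/loss fit vs DMSO.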

As to `CC(O)CO` (stereo unspecified), the call in [1], in assay [2], in assay [3], in assay [4], in assay [5] and in assay [6] was inactive. For the same molecule, the call in assay [7], in [8], in assay [9], in assay [10], in assay [11] and in assay [12] was inactive. In addition, the call in assay [13], in assay [14], in assay [15], in [16], in assay [17] and in [18] was inactive.

Consider `O=[N+]([O-])c1ccc(O)cc1`, for which the result in assay [1], in [2], in assay [3], in assay [4], in [5] and in assay [6] was inactive. Further, the outcome in assay [7], in [8], in assay [9], in [10], in [11] and in assay [12] was inactive. Besides, the result in assay [13], in assay [14], in assay [15], in assay [16], in [17] and in assay [18] was inactive.

In the case of `CCc1ccc(CCOc2ccc(CC3SC(=O)NC3=O)cc2)nc1` (stereo unspecified), the call in [1], in assay [3], in assay [5], in [6], in [7] and in [8] was inactive. The molecule was classed as inactive in [12], in assay [14], in assay [15], in [16] and in assay [17]. The AC50 in assay [2] is 30.6 µM (active); in assay [4], 110 µM (active); in assay [9], 94.4 µM (active); in assay [10], 112 µM (active); in assay [11] it was 103 µM (active); in [13] it was 103 µM (active). Besides, the AC50 in assay [18] was 57.6 µM (active).

Take `COCC(C)OCC(C)O` (stereo unspecified): the result in assay [1], in [2], in assay [3], in assay [4], in assay [5] and in [6] was inactive. Moreover, the outcome in assay [7], in [8], in [9], in assay [10], in [11] and in assay [12] was inactive. Further, the outcome in [13], in [14], in [15], in assay [16], in [17] and in assay [18] was inactive.

As for `Oc1cc2ccccc2c2ccccc12`, the molecule was classed as inactive in [1], in [3], in assay [9] and in assay [16]. The AC50 in assay [2] was 37.1 µM (active); in [4], 13.1 µM (active); in assay [5] it was 7.13 µM (active); in [6] it was 43.1 µM (active); in assay [7], 97.7 µM (active); in assay [8], 3.2 µM (active). The AC50 in assay [10] was 4.01 µM (active); in [11], 58.6 µM (active); in assay [12], 38.2 µM (active); in assay [13] it was 8.45 µM (active); in [14], 8.21 µM (active); in assay [15], 3.28 µM (active). The results for the AC50 in assay [17] and in assay [18] were 111 µM (active) and 61.3 µM (active), respectively.

With `CC1=C(/C=C/C(C)=C/C=C/C(C)=C/C(=O)O)C(C)(C)CCC1`, the concentration at half-maximal activity (AC50) in [1] is 0.00133 µM (active); in assay [3], 114 µM (active); in assay [4] it was 103 µM (active); in [5], 109 µM (active); in [6] it was 83.2 µM (active); in assay [7] it was 92.6 µM (active). The half-maximal activity concentration (AC50) in [10] is 62 µM (active); in assay [15] it was 86.8 µM (active); in assay [18] it was 79.9 µM (active). The outcome in [2], in assay [8], in [9], in assay [11], in [12] and in [13] was inactive. Moreover, the molecule was called inactive in assay [14], in [16] and in assay [17].

With `CCCCCCCCCCCCc1ccccc1S(=O)(=O)O`, the result in [1], in [2], in assay [3], in assay [6], in assay [7] and in assay [9] was inactive. Moreover, the molecule was called inactive in [12] and in assay [14]. For the same molecule, the AC50 was 116 µM (active) in [4]; 106 µM (active) in [5]; 120 µM (active) in assay [8]; 149 µM (active) in assay [10]; 111 µM (active) in [11]; 107 µM (active) in assay [13]. For the same molecule, the AC50 in [15] was 119 µM (active); in [16] it was 112 µM (active); in assay [17], 106 µM (active); in [18], 120 µM (active).
